According to PubChem BioAssay AID1851 (National Center for Advancing Translational Sciences (NCATS), 2009):
Out of some 16,000 compounds screened, about 5,700 (36%) were called active. Roughly 24% stayed inconclusive and do not appear here. Calls come from the whole dose curve; as a rule, active = well fitted curve in the direction sought with a large enough effect; inconclusive = small, poorly fitted or top-dose-only effect, or effect the other way; inactive = no such curve, though single readings can be large or run the other way. The list shows a part of the results.

molecular target: Cytochrome P450 1A2 (Homo sapiens) (UniProt P05177); assay: Cytochrome panel assay with activity outcomes; settings: recombinant CYP, pro-luciferin dealkylation, luminescence, p450-cyp1a2; series mostly up to 57.1 µM; activity, negative = inhibition: at the top concentration
% is set by controls: 0 for no effect and ±100 for the full control effect.

Cytochrome P450 1A2 (Homo sapiens), sequence (P05177 whole entry, looked up): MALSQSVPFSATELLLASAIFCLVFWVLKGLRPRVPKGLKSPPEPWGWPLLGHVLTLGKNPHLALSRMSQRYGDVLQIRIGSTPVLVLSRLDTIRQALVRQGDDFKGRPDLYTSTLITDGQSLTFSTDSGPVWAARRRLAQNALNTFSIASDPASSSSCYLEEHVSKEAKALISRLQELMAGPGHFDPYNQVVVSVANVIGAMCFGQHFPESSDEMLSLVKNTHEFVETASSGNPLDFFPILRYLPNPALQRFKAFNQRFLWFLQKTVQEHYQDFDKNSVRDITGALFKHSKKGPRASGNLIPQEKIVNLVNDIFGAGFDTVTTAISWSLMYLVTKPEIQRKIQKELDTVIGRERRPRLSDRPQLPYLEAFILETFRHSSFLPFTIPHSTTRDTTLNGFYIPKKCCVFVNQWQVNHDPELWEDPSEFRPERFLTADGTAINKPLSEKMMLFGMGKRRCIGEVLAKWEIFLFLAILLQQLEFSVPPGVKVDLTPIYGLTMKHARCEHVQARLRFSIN

| Compound | activity, negative = inhibition | AC50 |
| --- | --- | --- |
| C[C@@H](N=C(N)N)C(=O)O | -4.5% [at 11.4 µM] (inactive) | – |
| O=C(O)c1ccc([N+](=O)[O-])c(P(=O)(O)O)c1 | -9.8% [at 11.4 µM] (inactive) | – |
| COCCNC(=O)c1onc(CSc2cccc(Cl)c2)c1C(=O)O | -11.1% (inactive) | – |
| c1cncc(-c2ccc3ncnc(NC4CCNCC4)c3c2)c1 | – | 12600 nM (active) |
| c1cncc(-c2nccc(NCc3cccs3)n2)c1 | – | 200 nM (active) |
| C=CC[C@@H](C(=O)O)c1ccccc1 | 0.428% [at 11.4 µM] (inactive) | – |
| COC(=O)c1ccc(C(NC(=O)c2ccco2)[C@]2(C)C[C@H]2C2CCCCC2)cc1 (stereo not given in full) | -13.3% (inactive) | – |
| Cc1ccc[n+](CC(=O)c2cc3ccccc3oc2=O)c1 | 6.85% (inactive) | – |
| S=c1[nH]c2cc(Cl)ccc2s1 | – | 2000 nM (active) |
| CN(C)c1ccc(-c2cncnc2NCCc2cnc[nH]2)cc1 | – | 1260 nM (active) |
| O=c1c(-c2ccc(F)cc2)nc2cnc(N3CCNCC3)nc2n1C1CC1 | – | 2510 nM (active) |
| COc1ccc2nc(/N=C\N(C)C)sc2c1 | – | 631 nM (active) |
| COc1ccc(OCCn2c(C)c(/C=N/n3cnnc3)c3ccccc32)cc1 | – | 398 nM (active) |
| O=C(CC(c1ccccc1)c1ccccc1)Nc1ccc2c(c1)OCCO2 | – | 10000 nM (active) |
| CC(C)(C)NC[C@H](O)COc1cccc2c1CCC(=O)N2 | – | inactive |
| C#C[C@]1(O)CC[C@H]2[C@H]3CCC4=Cc5oncc5C[C@]4(C)[C@@H]3CC[C@]21C | – | 12600 nM (active) |
| COC(=O)N1CCC[C@@]2(CCN(C(=O)Nc3ccc(OC)cc3)C2)C1 | -2.89% (inactive) | – |
| COc1ccc(/C=C(\C#N)C(N)=O)cc1OC | – | 3160 nM (active) |
| CC(=O)c1cc2ccccc2oc1=O | – | 200 nM (active) |
| CCOC(=O)c1sc2nc3c(cc2c1N)COC(C)(CC)C3 (stereo not given) | – | 25100 nM (active) |
| OC1(c2ccc(OC(F)F)cc2)CSC(=Nc2cccnc2)N1C1CC1 (stereo not given) | – | 1120 nM (active) |
| COc1ccccc1CCn1c(=O)c(-c2ccc(F)cc2)nc2cncnc21 | – | 1000 nM (active) |
| O=C(Nc1c(C(=O)N2CCOCC2)cnn1-c1ccccc1)c1ccco1 | -28.5% (inactive) | – |
| O=C(N/C(=C\c1cccs1)C(=O)N1CCCCCC1)c1ccccc1 | -15.2% (inactive) | – |
| O=C1C(=O)N(Cc2ccc(Cl)c(Cl)c2)c2ccccc21 | – | 12600 nM (active) |
| CN(C)c1ncc2nc(-c3cccs3)c(=O)n(C[C@H]3CCCO3)c2n1 | – | 1580 nM (active) |
| CCCCCCCCC(=O)N/N=C/c1ccccn1 | – | 4470 nM (active) |

| Compound | activity, negative = inhibition | AC50 |
| --- | --- | --- |
| Cc1nc2ccc3nc(NC(=O)c4ccc(S(=O)(=O)N5CCOCC5)cc4)sc3c2s1 | -11.7% (inactive) | – |
| O=C(O)C[C@H](Cc1ccc2c(c1)OCO2)C(=O)O | -20% [at 11.4 µM] (inactive) | – |
| COc1ccc(NC(=O)N2CC[C@@]3(CCCN(C(=O)c4cnccn4)C3)C2)cc1 | -18.8% (inactive) | – |
| COc1ccc(C(=O)NCCCN2CCOCC2)cc1OC | -0.134% (inactive) | – |
| O=C(O)/C=C1\NC(=O)c2ccccc21 | 8.34% (inactive) | – |
| OCCN1CCN(C(=S)c2ccc(Br)cc2)CC1 | -6.49% (inactive) | – |
| COc1ccccc1-c1ccc2ncnc(NCc3cccnc3)c2c1 | – | 794 nM (active) |
| Cc1ccccc1OCC(=O)OC1CCN(C)CC1 | 5.7% (inactive) | – |
| O=C(CCN1C(=O)C2C3C=CC(C3)C2C1=O)Nc1c(F)cccc1F (stereo not given) | 2.98% (inactive) | – |
| CC(C)(C)n1nnnc1C(c1cccnc1)N(Cc1ccccc1)Cc1ccco1 (stereo not given) | -11.9% (inactive) | – |
| OC(CNCc1ccc(F)cc1)(c1ccc(F)cc1)c1ccc(F)cc1 | 4.03% (inactive) | – |
| COc1ccc(NC(=O)N2CCCC3(CCN(C(=O)c4csnn4)CC3)C2)cc1 | -11.7% (inactive) | – |
| CC(C)CC(C(=O)NCC1CCCO1)N(C(=O)Cn1nnc(-c2ccc(F)cc2)n1)c1ccccc1F (stereo not given) | -7.92% (inactive) | – |
| CC(=O)N(C)c1nnc(-c2cnccn2)s1 | – | 6310 nM (active) |
| N#Cc1c(-c2ccc(Cl)cc2)nc2n(c1=O)CCCS2 | – | 1410 nM (active) |
| COc1ccc(Nc2ncc(C(=O)N3CCN(c4ccc(F)cc4)CC3)c3ccccc23)cc1 | -21.6% (inactive) | – |
| Cc1c(NC(=S)/C=C2\N(C)c3ccccc3C2(C)C)c(=O)n(-c2ccccc2)n1C | -5.66% (inactive) | – |
| O=C(O)c1cc(=O)[nH]c(=S)[nH]1 | -10.7% [at 2.29 µM] (inactive) | – |
| O=C(O)C12CC3(C(=O)O)CC(C(=O)O)(CC(C(=O)O)(C1)C3=O)C2=O | -4.32% [at 2.29 µM] (inactive) | – |
| Cn1cccc1C(=O)N1CCC2(CCN(C(=O)Nc3ccccc3)CC2)CC1 | -14.1% (inactive) | – |
| COc1ccccc1CNc1ccnc(-c2ccccc2Cl)n1 | – | 5010 nM (active) |
| O=C(O)CCCSc1ccccc1 | -11.7% [at 11.4 µM] (inactive) | – |
| O=C(CCCC(=O)OCC(=O)c1ccc(Cl)cc1Cl)Nc1cc(C(F)(F)F)ccc1Cl | – | 2820 nM (active) |
| CO[C@@H]1COC(=O)C/C=C\[C@@H](C)COC(=O)[C@H](COCc2ccccc2)NC(=O)C/C=C\[C@H]1C | -7.1% [at 11.4 µM] (inactive) | – |
| Cc1cc(C)c2c(-n3cccc3)n[nH]c2n1 | – | 3550 nM (active) |
| Cc1cccc(CCNc2nc3ccccc3n3nnnc23)c1 | – | 891 nM (active) |
| COCCNc1nc(-c2ccccc2C(F)(F)F)nc2ccccc12 | – | 1260 nM (active) |

| Compound | activity, negative = inhibition | AC50 |
| --- | --- | --- |
| CCOc1ccc(C(=O)CN2CCN(S(=O)(=O)c3ccc(F)cc3)CC2)cc1 | – | 20000 nM (active) |
| COc1ccccc1CNCc1cccs1 | – | 251 nM (active) |
| CC(c1ccc(Cl)cc1)n1c(-c2ccc3ccccc3n2)n[nH]c1=S (stereo not given) | – | 11200 nM (active) |
| C[N+]1(CCC[N+]2(C)C[C@H]3[C@H](C2)[C@H]2C=C[C@@H]3CC2)CCOCC1 (stereo not given in full) | -11% [at 11.4 µM] (inactive) | – |
| CS(=O)(=O)Nc1cccc(-c2nccc(Nc3ccc(F)cc3)n2)c1 | – | 126 nM (active) |
| N[C@@H](Cc1c[nH]c2ccccc12)C(=O)O | -1.28% (inactive) | – |
| Cc1ncn(-c2ccccc2O)c1C | – | 794 nM (active) |
| COc1ccc2c(c1)c(CC(=O)O)c(C)n2Cc1ccc(Cl)cc1 | – | 31600 nM (active) |
| CC1(C)CC(=O)C2=C(C1)Nc1cc3c(cc1C2c1ccc(F)cc1)OCO3 (stereo not given) | – | 6310 nM (active) |
| O=C(c1cnccn1)N1CCC2(CCCN(c3ncccn3)C2)CC1 | -20.1% (inactive) | – |
| CCC(Sc1ncccc1C(=O)O)C(=O)N1CCOCC1 (stereo not given) | 15.3% (inactive) | – |
| O=C(c1csnn1)N1CCC2(CC1)CN(c1ccncc1)C2 | 1.41% (inactive) | – |
| O=C(N/N=C/c1cccc([N+](=O)[O-])c1)c1cc2c(ccc3ccccc32)o1 | – | 355 nM (active) |
| C[C@@H](c1ccccc1)N1C(=O)[C@H]2[C@H]3[C@H](O)[C@H](O)C/C(=N/OCc4ccccc4)[C@@H]3CC[C@@H]2C1=O | -7.71% [at 11.4 µM] (inactive) | – |
| COc1cccc(-c2nc(NCc3cccnc3)c3ccccc3n2)c1 | – | 158 nM (active) |
| O=C(CCc1ccccc1)NNC(=O)C1CCCCC1 | -5.87% (inactive) | – |
| Cn1c[n+](C)cc1/C=N/O | 13.8% (inactive) | – |
| CC(C)N1CCN(c2ccc(OC[C@@H]3CO[C@@](Cn4cncn4)(c4ccc(Cl)cc4Cl)O3)cc2)CC1 | -3.45% [at 25.6 µM] (inactive) | – |
| CCN(CC)c1ccc2c(Cl)cc(=O)oc2c1 | – | 891 nM (active) |
| Cc1ccc(C2=C(Cl)C(=O)C(c3ccc(C)cc3)=C(Cl)C2=O)cc1 | -16.9% [at 2.29 µM] (inactive) | – |
| NC(=O)CN1CCN(c2nc(-c3ccc(F)cc3)cs2)CC1 | – | 2510 nM (active) |
| COc1cc(/C=N/NC(=O)c2cccc([N+](=O)[O-])c2)ccc1OCc1ccc(C)cc1 | -24.6% (inactive) | – |
| O=C1C2=CC[C@@H]3C(=O)N(c4ccc(F)cc4F)C(=O)[C@H]3[C@H]2[C@H](O)[C@H]2O[C@H]12 | -3.38% [at 11.4 µM] (inactive) | – |
| CCCCOC(=O)c1ccc(O)cc1 | – | 79.4 nM (active) |
| C=CCn1c(COc2ccccc2)nnc1SCC(=O)N/N=C/c1ccc(C)cc1 | – | 3550 nM (active) |
| O=C(NNc1nc2ccccc2s1)C1CC1 | – | 20000 nM (active) |
| Cn1c(=O)[nH]c2ncn(C)c2c1=O | -4.02% (inactive) | – |

| Compound | activity, negative = inhibition | AC50 |
| --- | --- | --- |
| CCCCNc1nc(SC)nc2nc[nH]c12 | – | 316 nM (active) |
| O=C(N/N=C1/C[C@@H](O)[C@@H](O)[C@@H]2[C@@H]3C(=O)N(Cc4ccccc4)C(=O)[C@H]3CC[C@@H]12)OCc1ccccc1 | -5.8% [at 11.4 µM] (inactive) | – |
| CN1CCN(c2ncc3nc(-c4cccc(C#N)c4)c(=O)n(CCC#N)c3n2)CC1 | -11.5% (inactive) | – |
| Cc1ccc(-n2c(SCc3ccc([N+](=O)[O-])cc3)nc3ccccc3c2=O)cc1 | 0.364% (inactive) | – |
| Nc1ncnc2c1ncn2CCCCC(=O)O | -3.15% [at 11.4 µM] (inactive) | – |
| Cc1cccn2c(=O)c(/C=N/O)c(N3CCCC3)nc12 | – | 891 nM (active) |
| COc1ccc2cc(CCNC(=O)C3CC3)c(=O)[nH]c2c1 | – | 12600 nM (active) |
| COc1ccc(S(=O)(=O)Nc2ccc(S(=O)(=O)N3CCCCC3)cc2)cc1C | -7.68% (inactive) | – |
| Cc1noc(C)c1C(=O)N1CCC[C@@]2(CCN(C(=O)NC(C)C)C2)C1 | -23.1% (inactive) | – |
| CN(CC(=O)O/N=C(\N)c1ccccn1)S(=O)(=O)c1ccccc1 | -9.06% (inactive) | – |
| Cc1ccc(N=CC2=C(O)CC(c3ccco3)CC2=O)cc1 (stereo not given) | – | 25100 nM (active) |
| CCC1=C(C)CN(C(=O)NCCc2ccc(S(=O)(=O)NC(=O)NC3CCC(C)CC3)cc2)C1=O (stereo not given) | -7.51% [at 25.6 µM] (inactive) | – |
| O=C(Nc1cccc(F)c1)N1CCC2(CC1)CCN(C(=O)c1ccco1)CC2 | -7.71% (inactive) | – |
| CNNCc1ccc(C(=O)NC(C)C)cc1 | – | 1580 nM (active) |
| CN(C)C(=O)c1ccc(-c2ccc3ncnc(Nc4ccccc4)c3c2)cc1 | – | 15800 nM (active) |
| O=[N+]([O-])c1cc(/C=N/N2CCN(C3c4ccccc4-c4ccccc43)CC2)ccc1Cl | -17% (inactive) | – |
| Cn1c(=O)c2[nH]c(CCCc3ccc([N+](=O)[O-])cc3)nc2n(C)c1=O | -18.9% [at 11.4 µM] (inactive) | – |
| Cc1c2c(nc3c(C(=O)NC4CCCC4)cnn13)CCCC2 | – | 2820 nM (active) |
| C/C(=N\N1CCN(C2c3ccccc3-c3ccccc32)CC1)c1ccncc1 | – | 8910 nM (active) |
| O=C(CSc1ccccc1C(=O)O)NCc1ccco1 | – | inactive |
| CCCC(=O)Nc1nc2nc(-c3ccccc3)cc(-c3ccccc3)n2n1 | – | 2510 nM (active) |
| S=c1nc(-c2ccccc2)oc2c1CCCC2 | – | 562 nM (active) |
| Cc1ccc(C(=O)NNC(=S)NC(=O)c2ccc(Cl)cc2)cc1 | -10.7% (inactive) | – |
| COc1ccc(-c2cc(C(=O)NCc3cccnc3)no2)cc1OC | – | 20000 nM (active) |
